For assay [1], the target named is Lysosomal acid glucosylceramidase (Homo sapiens) (UniProt P04062). The assay is described as follows: Glucocerebrosidase-p2 (AID 348; in the data active means potency below about 10 µM; further: potency means the concentration at half of the fitted maximal effect). The conditions noted are these: purified GBA, blue fluorogenic substrate, 40 min. Summed up:
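Normal human glucocerebrosidase (0.2 nM) with blue fluorogenic substrate (80 uM final) in citrate/phosphate pH 5.9 with 10mM sodium taurocholate, 0.01% tween-20; 40 min RT, NaOH/glycine stop; fluorescence Ex 365/Em 440; AC50 from a titration from 0.6 nM upwards.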

Assay [2] in a line: AP1 Signaling Pathway (AID 357).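 Further: ME-180 reporter cells stimulated with EGF at its EC50 level; on the % scale 0 is the no-effect control and ±100 the full control effect.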 Conditions: ME-180 AP-1-bla reporter, EGF-induced, beta-lactamase ratio, 5 h; at 7.69 µM (top of the series) unless noted. Summed up:
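Read-out was the 460nm/530nm emission ratio (excitation 405nm) after CCF4 loading for 2.5 hours at room temperature. Cells carried an AP-1-driven beta-lactamase reporter, were stimulated with EC50 EGF plus compound for 5 hours, and AC50 values came from titrations.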

Assay [3] deals with Cytochrome P450 1A2 (Homo sapiens) (UniProt P05177). Kind of assay: p450-cyp1a2 (AID 410; calls by dose curve; further: potency means the concentration at half of the fitted maximal effect). The conditions noted are these: recombinant CYP1A2, luciferin-ME demethylation, luminescence; series mostly up to 57 µM. The method, boiled down:
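Luminescent demethylation readout: Luciferin-ME (100uM, equal to Km) turned over by 20nM CYP1A2 for 60 min at room temperature after NADPH regeneration addition, following 10 min compound preincubation. Normalization used 57 uM furafylline as full inhibition.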

Assay [4] can be described thus: NFAT Signaling Pathway (AID 444).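 Further: carbachol stimulus at about its EC50 of 1 µM final; on the % scale 0 is the no-effect control and ±100 the full control effect.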 The conditions noted are these: Jurkat NFAT-bla M1, carbachol, beta-lactamase ratio, 5 h; at 7.69 µM (top of the series) unless noted. Summed up:
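Jurkat cells with NFAT-driven β-lactamase reporter and co-expressed M1 receptor, stimulated with carbachol (final 1 uM, ~EC50), compound titration, 5 h at 37 °C. CCF4 loaded 1 h at RT; 460/530 nm ratio gave %activity and AC50.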

A short description of assay [5]: Stat Signaling Pathway (AID 446).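 Further: ME-180 cervical cancer cells given 40 pM IL-6 alongside compound; SIE-controlled beta-lactamase reporter measured as 460/530 nm FRET emission ratio; on the % scale 0 is the no-effect control and ±100 the full control effect.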 The conditions noted are these: ME-180 SIE beta-lactamase reporter, IL-6 stimulated, 5 h; at 7.69 µM (top of the series) unless noted. Summed up:
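FRET read-out (405 nm excitation, 460/530 nm emission) of a beta-lactamase reporter under a STAT-inducible element in ME-180 cervical carcinoma cells. Cells with compound receive 40 pM IL-6 for 5 h. Values are normalised to AC90 stimulation and AC90 JAK-inhibitor controls.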

Assay [6] deals with Glucocorticoid receptor (Homo sapiens) (UniProt P04150). Kind of assay: GR-GFP Redistribution (AID 450;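 active means compounds whose dose series gives a full or clear partial fitted curve of increased nuclear translocation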; further: potency means the concentration at half of the fitted maximal effect). Conditions: U2OS GR-GFP nuclear translocation, laser cytometry, 2 h.
The target is the same in assay [7]. Kind of assay: GR-EFC Redistribution (AID 451; calls by dose curve; further: potency means the concentration at half of the fitted maximal effect). The conditions noted are these: CHO-K1 GR-EFC translocation, beta-gal luminescence, 2 h. The method, boiled down:
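CHO-K1 cells expressing nuclear EA and GR-ED fragments of b-gal; compounds titrated up to 46 uM final, 2 h at 37 C. GR nuclear translocation read as complemented b-gal luminescence after 1 h RT detection.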

For assay [8], the target named is Mitogen-activated protein kinase 10 (Mus musculus) (UniProt Q61831). Kind of assay: JNK3 AlphaScreen Assay (AID 530).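 Further: kinase came from lysate of stimulated human HepG2 cells; signal reports phosphorylation of biotinylated GST-cJun 1-79 at Ser73 with 10 µM ATP; on the % scale 0 is the no-effect control and ±100 the full control effect.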 The conditions noted are these: JNK3 lysate, c-Jun phosphorylation; series mostly up to 57.1 µM. Summed up:
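Activity was read by AlphaScreen after JNK3-containing HepG2 lysate (cytokine pre-activated) phosphorylated biotinylated GST-cJun with 10 uM ATP at room temperature. Phospho-Ser73 cJun antibody with Protein-A acceptor beads provided detection.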
For orientation: Bead proximity is the source of the signal in Alpha formats.

Assay [9] has as its target 3',5'-cyclic-AMP phosphodiesterase 4B (Homo sapiens) (UniProt Q07343). The assay is described as follows: qHTS Assay for Inhibitors of PDE-IV (AID 607; active means well fitted activation curve with a large enough effect in the main read-out, with a control signal flat, not every such curve was filed as active; further: % of control where 0% means no effect). The conditions noted are these: HEK293 ACTOne CNG channel cells, membrane potential fluorescence; series mostly up to 22.9 µM. The method, boiled down:
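Cell-based read-out of cAMP via a modified cyclic nucleotide-gated channel and membrane potential dye (535/590 nm) in HEK293 cells expressing PDE4 endogenously. Compounds tested up to 22.9 uM final; 100 uM RO 20-1724 reference.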

For assay [10], the target named is Cytochrome P450 3A4 (Homo sapiens) (UniProt P08684). Kind of assay: qHTS Assay for Activators of Cytochrome P450 3A4 (AID 885; active means well fitted curve in the direction sought with a large enough effect; an effect the other way counts as inactive or inconclusive; further: nearly all actives have a fitted effect of over 65% in size). The conditions noted are these: recombinant CYP3A4, Luciferin-PPXE luminescence, 60 min; series mostly up to 57.1 µM. The method, boiled down: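 Luminescent readout of luciferin formed from 25 uM Luciferin-PPXE (KM level) by 20 nM CYP3A4 in 200 mM KPO4, with 60 min NADPH-driven reaction at room temperature after 10 min compound exposure. Ketoconazole (57 uM) defined 100% inhibition.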
Background: Quantitative high-throughput screening tests each substance at several concentrations.

Assay [11] in a line: Primary qHTS for small molecule stabilizers of the endoplasmic reticulum resident proteome: Secreted ER Calcium Modulated Protein (SERCaMP) assay (AID 1508630; active means well fitted curve in the direction sought with a large enough effect; an effect the other way counts as inactive or inconclusive; further: on the % scale 0 is the no-effect control and ±100 the full control effect). Conditions: SH-SY5Y GLuc-SERCaMP (Gaussia luciferase released on ER calcium loss) secretion, thapsigargin, luminescence; series mostly up to 38.4 µM. The method, boiled down: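 The SH-SY5Y reporter protocol was run at 3 concentrations up to 38.3 uM (primary) or 11 concentrations (follow-up): 16 h compound, 100 nM thapsigargin for 4 h, then extracellular luciferase luminescence.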

Assay [12] deals with Cytochrome P450 2C9 (Homo sapiens) (UniProt P11712). The assay is described as follows: qHTS Assay for Inhibitors and Substrates of Cytochrome P450 2C9 (AID 883; active means well fitted curve in the direction sought with a large enough effect; an effect the other way counts as inactive or inconclusive; further: nearly all actives have a fitted effect of over 60% in size; further: potency means the concentration at half of the fitted maximal effect). The conditions noted are these: recombinant CYP2C9, luciferin-H luminescence, 60 min; series mostly up to 57.1 µM. Summed up: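 10nM CYP2C9 + 100uM Luciferin-H (=KM), 25mM KPO4; cpd 10 min 37C; NADPH regen, 60 min 37C; stop/detect with P450 Glo-Buffer 20 min; luminescence. Norm. to 57uM sulphaphenazole as full inhibition.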

The target of assay [13] is Cytochrome P450 3A4 (Homo sapiens) (UniProt P08684). Kind of assay: qHTS Assay for Inhibitors and Substrates of Cytochrome P450 3A4 (AID 884; active means well fitted curve in the direction sought with a large enough effect; an effect the other way counts as inactive or inconclusive; further: potency means the concentration at half of the fitted maximal effect; nearly all actives have a fitted effect of over 50% in size). The conditions noted are these: recombinant CYP3A4, Luciferin-PPXE luminescence; series mostly up to 57.1 µM. Summed up:
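Luminescent readout of luciferin produced by CYP3A4 (20 nM) dealkylation of Luciferin-PPXE, 25 uM (its KM). NADPH-driven reaction ran 60 min at RT after 10 min compound preincubation; data scaled to 57 uM ketoconazole as 100% inhibition.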

Assay [14] can be described thus: qHTS Assay for Identification of Small Molecule Agonists for Hypoxia Response Element Signaling Pathway (AID 914; active means well fitted activation curve with a large enough effect in the signal ratio, with a control signal flat, not every such curve was filed as active; the % refers to the signal ratio; further: potency means the concentration at half of the fitted maximal effect; on activation: % of control where 0% means no effect). The conditions noted are these: ME-180 (cervical carcinoma) HRE-bla reporter, beta-lactamase ratio, CoCl2, 17 h; activation: hits give high values. The method, boiled down: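 Reporter activity (beta-lactamase, CCF4 460nm/530nm ratio) in HRE-bla ME-180 cells is recorded after 17 h compound exposure with EC50 CoCl2 at 37 degrees Celsius. AC50 values come from titration data.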

A number with no mark means an inactive call. Inconclusive results are not listed. Calls of active or inactive are those of the source. Unless noted, the call rests on the fitted dose curve; in most records, active means well fitted curve in either direction with a large enough effect (not every such curve was filed as active); inconclusive means small, poorly fitted or top-dose-only effect, or another doubt; inactive means flat fitted curve, though single readings scatter. Some results are limits rather than exact numbers.

Experimental findings from PubChem BioAssay (NCATS) are described below.

Chain of Glucocorticoid receptor (Homo sapiens) (P04150 whole entry, looked up): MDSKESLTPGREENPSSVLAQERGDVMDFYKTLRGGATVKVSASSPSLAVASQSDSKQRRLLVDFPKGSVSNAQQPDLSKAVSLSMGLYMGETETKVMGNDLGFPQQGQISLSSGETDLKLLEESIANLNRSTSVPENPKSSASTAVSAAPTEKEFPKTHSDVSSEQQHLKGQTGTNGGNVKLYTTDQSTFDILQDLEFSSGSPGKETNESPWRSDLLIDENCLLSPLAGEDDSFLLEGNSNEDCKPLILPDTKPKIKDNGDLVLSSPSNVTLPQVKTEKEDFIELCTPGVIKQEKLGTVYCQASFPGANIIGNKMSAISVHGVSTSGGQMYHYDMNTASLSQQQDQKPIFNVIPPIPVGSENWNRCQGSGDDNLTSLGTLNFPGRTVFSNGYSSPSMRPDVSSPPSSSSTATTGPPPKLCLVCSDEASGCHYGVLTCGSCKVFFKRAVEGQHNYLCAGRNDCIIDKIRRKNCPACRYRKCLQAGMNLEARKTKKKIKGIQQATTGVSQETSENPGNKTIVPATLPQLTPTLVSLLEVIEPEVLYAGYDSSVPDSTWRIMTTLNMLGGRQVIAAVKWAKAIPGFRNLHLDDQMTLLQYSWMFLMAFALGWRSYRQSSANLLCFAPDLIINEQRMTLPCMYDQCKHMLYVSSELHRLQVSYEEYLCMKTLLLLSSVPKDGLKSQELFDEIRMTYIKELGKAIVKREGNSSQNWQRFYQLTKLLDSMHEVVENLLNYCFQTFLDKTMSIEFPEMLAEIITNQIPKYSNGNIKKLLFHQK
Chain of 3',5'-cyclic-AMP phosphodiesterase 4B (Homo sapiens) (Q07343 whole entry, looked up): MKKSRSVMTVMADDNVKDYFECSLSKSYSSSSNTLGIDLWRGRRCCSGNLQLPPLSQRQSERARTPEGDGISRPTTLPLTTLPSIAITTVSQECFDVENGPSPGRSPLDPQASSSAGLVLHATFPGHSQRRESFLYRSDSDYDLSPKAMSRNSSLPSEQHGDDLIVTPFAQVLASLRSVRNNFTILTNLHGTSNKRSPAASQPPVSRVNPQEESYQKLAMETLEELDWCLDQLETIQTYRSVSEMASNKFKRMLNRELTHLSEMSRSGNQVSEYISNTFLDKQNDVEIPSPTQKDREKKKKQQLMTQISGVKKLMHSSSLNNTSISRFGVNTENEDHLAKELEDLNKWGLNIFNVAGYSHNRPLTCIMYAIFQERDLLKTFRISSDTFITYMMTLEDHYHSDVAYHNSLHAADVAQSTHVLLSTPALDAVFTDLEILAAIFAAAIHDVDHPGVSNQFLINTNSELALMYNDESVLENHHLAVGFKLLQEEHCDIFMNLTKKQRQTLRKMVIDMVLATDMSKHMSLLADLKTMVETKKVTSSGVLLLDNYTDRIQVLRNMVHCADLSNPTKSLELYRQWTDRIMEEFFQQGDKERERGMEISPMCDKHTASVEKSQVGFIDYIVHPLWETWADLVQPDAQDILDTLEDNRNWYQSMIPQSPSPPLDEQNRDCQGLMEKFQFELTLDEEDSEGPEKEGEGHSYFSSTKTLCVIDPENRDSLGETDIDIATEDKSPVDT
Chain of Cytochrome P450 3A4 (Homo sapiens) (P08684 whole entry, looked up): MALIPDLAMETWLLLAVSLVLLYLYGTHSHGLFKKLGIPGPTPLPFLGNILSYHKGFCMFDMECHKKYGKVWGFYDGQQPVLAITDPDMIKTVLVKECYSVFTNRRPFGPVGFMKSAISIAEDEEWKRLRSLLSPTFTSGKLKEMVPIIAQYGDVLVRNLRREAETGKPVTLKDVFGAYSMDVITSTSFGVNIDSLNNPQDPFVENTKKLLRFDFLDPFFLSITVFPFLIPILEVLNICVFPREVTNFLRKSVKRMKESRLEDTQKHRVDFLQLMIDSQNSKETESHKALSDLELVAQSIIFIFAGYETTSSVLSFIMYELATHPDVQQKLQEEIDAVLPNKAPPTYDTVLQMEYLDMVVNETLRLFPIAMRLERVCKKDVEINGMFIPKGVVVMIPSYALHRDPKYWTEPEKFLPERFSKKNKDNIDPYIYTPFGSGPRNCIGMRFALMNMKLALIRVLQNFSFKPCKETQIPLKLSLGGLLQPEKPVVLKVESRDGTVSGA
Chain of Cytochrome P450 1A2 (Homo sapiens) (P05177 whole entry, looked up): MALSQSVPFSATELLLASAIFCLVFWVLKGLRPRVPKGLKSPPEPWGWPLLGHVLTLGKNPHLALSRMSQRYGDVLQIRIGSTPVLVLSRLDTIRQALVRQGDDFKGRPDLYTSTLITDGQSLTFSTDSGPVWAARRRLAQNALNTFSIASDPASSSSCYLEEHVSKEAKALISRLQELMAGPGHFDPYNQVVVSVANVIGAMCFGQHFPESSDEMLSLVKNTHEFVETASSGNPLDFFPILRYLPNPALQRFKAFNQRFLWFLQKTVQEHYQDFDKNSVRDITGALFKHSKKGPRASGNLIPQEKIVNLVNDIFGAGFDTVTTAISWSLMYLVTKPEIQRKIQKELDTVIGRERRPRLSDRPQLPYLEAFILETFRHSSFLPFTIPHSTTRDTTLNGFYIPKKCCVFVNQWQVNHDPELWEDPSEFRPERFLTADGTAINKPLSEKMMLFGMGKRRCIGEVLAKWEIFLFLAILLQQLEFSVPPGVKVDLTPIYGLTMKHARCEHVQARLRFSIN
Chain of Cytochrome P450 2C9 (Homo sapiens) (P11712 whole entry, looked up): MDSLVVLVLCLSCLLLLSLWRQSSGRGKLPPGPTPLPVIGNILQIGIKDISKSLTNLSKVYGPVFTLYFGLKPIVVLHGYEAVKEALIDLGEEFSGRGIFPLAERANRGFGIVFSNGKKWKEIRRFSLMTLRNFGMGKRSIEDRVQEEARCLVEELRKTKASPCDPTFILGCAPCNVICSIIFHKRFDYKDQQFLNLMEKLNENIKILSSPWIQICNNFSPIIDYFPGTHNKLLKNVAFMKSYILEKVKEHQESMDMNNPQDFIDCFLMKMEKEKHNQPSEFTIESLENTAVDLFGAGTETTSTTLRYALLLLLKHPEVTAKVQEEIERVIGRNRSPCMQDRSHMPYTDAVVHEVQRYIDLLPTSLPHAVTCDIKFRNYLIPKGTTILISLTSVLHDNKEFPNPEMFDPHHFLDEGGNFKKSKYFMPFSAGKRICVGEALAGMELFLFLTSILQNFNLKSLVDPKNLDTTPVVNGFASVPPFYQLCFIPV
Chain of Lysosomal acid glucosylceramidase (Homo sapiens) (P04062 whole entry, looked up): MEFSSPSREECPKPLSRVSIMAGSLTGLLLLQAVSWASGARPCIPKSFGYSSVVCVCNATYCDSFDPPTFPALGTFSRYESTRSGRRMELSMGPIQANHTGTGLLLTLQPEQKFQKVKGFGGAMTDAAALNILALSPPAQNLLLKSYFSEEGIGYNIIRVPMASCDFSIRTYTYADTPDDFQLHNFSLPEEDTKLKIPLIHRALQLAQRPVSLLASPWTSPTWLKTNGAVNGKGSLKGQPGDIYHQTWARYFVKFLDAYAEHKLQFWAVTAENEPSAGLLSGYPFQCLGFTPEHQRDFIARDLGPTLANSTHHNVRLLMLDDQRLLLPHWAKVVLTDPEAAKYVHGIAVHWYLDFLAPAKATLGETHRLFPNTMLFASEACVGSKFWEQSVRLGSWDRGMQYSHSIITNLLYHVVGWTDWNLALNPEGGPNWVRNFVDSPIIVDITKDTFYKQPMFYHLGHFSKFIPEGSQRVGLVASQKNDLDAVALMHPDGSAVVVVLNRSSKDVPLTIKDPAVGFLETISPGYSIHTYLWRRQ

For the compound `COCCn1c(=O)c(-c2ccc(F)c(F)c2)nc2cncnc21`, the Potency in assay [1] is more than 11.4 µM; in assay [3] it was 0.251 µM (active); in assay [6], more than 9.22 µM; in assay [7] it was more than 46 µM. In addition, the activity change, negative = inhibition in assay [2] was -26.5%; in assay [4], -12.1%. Besides, the activity, negative = inhibition in [5] is 0.716%. Besides, the Potency entry in [8], in assay [9] and in assay [10] was “inactive” in each case. For the same compound, in assay [11], the result was inactive.
Consider `COCCn1c(=O)c(-c2cc(F)cc(F)c2)nc2cnc(Oc3cccc(Cl)c3)nc21`, for which the Potency was more than 11.4 µM in assay [1]; 5.01 µM (active) in assay [3]; more than 9.22 µM in assay [6]; more than 46 µM in assay [7]; 3.98 µM (active) in assay [12]. For the same compound, the activity change, negative = inhibition in assay [2] is 30.2%; in assay [4], -9.31%. Moreover, the activity, negative = inhibition in assay [5] was 24.9%. For the same compound, the Potency result in assay [8], in assay [9] and in [10] was “inactive” throughout. The outcome in [11] was inactive.
For `COc1ccc(-n2c(=O)c(-c3cn(C)c4ccccc34)nc3cncnc32)cc1`, the Potency in [1] is more than 11.4 µM; in [3], 0.316 µM (active); in assay [6] it was more than 9.22 µM; in [7], more than 46 µM. The values for the activity change, negative = inhibition in [2] and in [4] were -24.9% and 6.02%, respectively. For the same compound, the activity, negative = inhibition in assay [5] is -19.8%. In addition, the Potency entry in [8], in assay [9], in assay [12] and in assay [10] was “inactive” each time. Besides, in assay [11], the outcome was inactive.
Turning to `COc1ccc(Oc2ncc3nc(-c4cccs4)c(=O)n(C)c3n2)cc1`, the Potency is more than 11.4 µM in [1]; 3.16 µM (active) in [3]; more than 9.22 µM in assay [6]; more than 46 µM in [7]; 3.16 µM (active) in assay [12]; 3.98 µM (active) in assay [13]. For the same compound, the Potency in assay [14] was 3.16 µM (active). The activity change, negative = inhibition is 18.3% in [2] and 28.2% in assay [4]. The activity, negative = inhibition in assay [5] is 27.9%. The Potency entry in [8] and in [9] was “inactive” each time. The result in assay [11] was inactive.
On to `COc1ccc(-n2c(=O)c(C)nc3cnc(Nc4ccccc4)nc32)cc1`, for which the Potency is more than 11.4 µM in [1], 5.01 µM (active) in assay [3], more than 9.22 µM in assay [6] and more than 46 µM in assay [7]. For the same compound, the activity change, negative = inhibition was -25% in assay [2] and 0.929% in [4]. In addition, the activity, negative = inhibition in assay [5] was -5.94%. Further, the Potency result in assay [8], in assay [9] and in assay [10] was “inactive” in each case. Moreover, the outcome in assay [11] was inactive.
Take `COCCn1c(=O)c(-c2cn(C)c3ccccc23)nc2cncnc21`: the Potency is more than 11.4 µM in assay [1]; 0.398 µM (active) in assay [3]; more than 9.22 µM in assay [6]; more than 46 µM in [7]; 3.16 µM (active) in assay [13]. The activity change, negative = inhibition in assay [2] is 1.74%; in assay [4], -1.67%. Moreover, the activity, negative = inhibition in assay [5] is -9.49%. Further, the Potency result in assay [8] and in assay [10] was “inactive” in each case. In assay [11], the result was inactive.
`COc1ccc(-n2c(=O)c(CCc3ccccc3)nc3cnc(N(C)C)nc32)cc1`: the Potency in assay [1] is more than 11.4 µM; in [3] it was 3.16 µM (active); in assay [6], more than 9.22 µM; in [7] it was more than 46 µM. Besides, the values for the activity change, negative = inhibition in [2] and in assay [4] were 0.546% and -2.06%, respectively. Further, the activity, negative = inhibition in assay [5] was 0.00123%. Besides, the Potency entry in assay [8], in assay [9] and in [10] was “inactive” in each case. Also, the activation in assay [14] is 10.3%. Besides, in assay [11], the outcome was inactive.
